Test results: PubChem BioAssay (NCI)
Compounds without any hit were thinned out: in the full panel of roughly 83,000, 20% have a hit.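 48-hour exposure, single concentration, 96-well plates; percent growth endpoint where 0 means no net growth. Active: below 10.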 Unmarked numbers belong to inactive results. Activity calls are given as the source filed them.

How the values were obtained:
Experiment in all cases: NCI-60 one-dose screen, 48 h (100 = growth as untreated, 0 = no growth, -100 = all killed)
Conditions in all cases: 10 µM unless noted
NCI-H23 lung = tested on: NCI-H23 lung
NCI-H226 lung = tested on: NCI-H226 lung
NCI-H322M lung = tested on: NCI-H322M lung
HOP-62 NSCLC = tested on: HOP-62 NSCLC
NCI-H460 lung = tested on: NCI-H460 lung
HOP-92 NSCLC = tested on: HOP-92 NSCLC
NCI-H522 lung = tested on: NCI-H522 lung
A549/ATCC NSCLC = tested on: A549/ATCC NSCLC
786-0 renal = tested on: 786-0 renal
COLO 205 colon = tested on: COLO 205 colon

Structure (SMILES) | growth (NCI-H23 lung) | growth (NCI-H226 lung) | growth (NCI-H322M lung) | growth (HOP-62 NSCLC) | growth (NCI-H460 lung) | growth (HOP-92 NSCLC) | growth (NCI-H522 lung) | growth (A549/ATCC NSCLC) | growth (786-0 renal) | growth (COLO 205 colon)
Nc1nc(N)c(N=Nc2ccccc2)c(-c2ccccc2)n1 | 65.4% | 55.4% | 70.1% | 46.9% | 48.7% | 38.8% | 49.2% | 63.8% | 60.7% | 65.8%
CC[N+]1(CC)CC[N+]2(CCCC(C)CC2)CC1 (stereo not drawn) | 102% | 104% | 106% | 106% | 105% | 96.4% | – | 91.6% | 99.9% | 113%
Cc1ncc(C(=O)Nc2ccc(CN3CCN(C)CC3)c(C(F)(F)F)c2)cc1C#Cc1cnc(N)c2ncccc12 | 38.4% | 42.6% | 30.3% | 20.6% | 27.1% | 14.7% | – | 21.2% | -71.4% (active) | 1.6% (active)
O=C1Nc2ccccc2/C1=C/c1cccn1C(=O)c1ccc(Cl)s1 | 30.2% | 61.7% | 50.4% | 52.3% | 75.7% | 70.2% | – | 23.4% | 85.3% | 68%
C=C1C(=O)O[C@H]2[C@H]1CC/C(COC(=O)/C=C\C(=O)NCc1ccc(Cn3c(=O)sn(CCCCC)c3=O)cc1)=C\CC[C@@]1(C)O[C@@H]21 | 87.4% | 104% | 101% | 104% | 97.8% | 89.7% | – | 97.5% | 62.8% | 19.3%
CC1(C)OB(O)c2cc(-c3nc4ccc5[nH]ncc5c4c4c3CCCC4)ccc21 | 62.8% | 55% | 57% | 68.2% | 34.1% | 73.9% | – | 56.4% | 66.1% | 80.9%
O=C(N/N=C\c1cccc([N+](=O)[O-])c1)N/N=C/c1cccc([N+](=O)[O-])c1 | 101% | 92.4% | 104% | 92.9% | 107% | 105% | – | 100% | 111% | 119%
COc1ccc(CCN2C(=O)/C(=C/c3ccc(C4Oc5ccccc5C5CC(c6ccccc6)=NN54)cc3)SC2=S)cc1 (stereo not drawn) | 100% | 105% | 108% | 98.1% | 110% | 111% | – | 108% | 106% | 107%
COc1ccc(-c2nn(-c3ccccc3)cc2/C=C/C(=O)NNC(=O)Nc2ccc(C)cc2)cc1 | 102% | 97.2% | 99.6% | 102% | 102% | 102% | – | 94.8% | 101% | 103%
C#CC#CC#CC#CC#CC#CC#CC#CC[C@@H]1OC[C@@H](COC(=O)O[C@@H](C(=O)O[C@H]2C[C@@]3(O)[C@@H](OC(=O)c4ccccc4)[C@@H]4[C@]5(OC(C)=O)CO[C@@H]5C[C@H](O)[C@@]4(C)C(=O)[C@H](OC(C)=O)C(=C2C)C3(C)C)[C@@H](NC(=O)c2ccccc2)c2ccccc2)O1 | 27.1% | 32.3% | 23.5% | 95.2% | 99.7% | 42.9% | – | 94.7% | 16.3% | 108%
Cc1ccc(N2C(=O)CCC2=O)cc1 | 101% | 105% | 104% | – | 99.7% | 96.3% | 74.2% | 102% | 97.4% | 107%
Cn1c2c(c3ccc(Cl)c(Cl)c31)C(C#N)C(C)(C)NC2=O (stereo not drawn) | 97.6% | 59.4% | 91.4% | – | 91% | 72.8% | 55.8% | 89.5% | 69.3% | 92.2%
O=C(/C=C/c1ccccc1)c1ccc(Nc2nc(Nc3ccc(F)cc3)nc(Nc3ccc(Cl)cc3)n2)cc1 | 83.9% | 96.1% | 94.5% | – | 82.1% | 48.1% | 87.6% | 112% | 86.8% | 70.6%
O=C(CCCCCCN1CC(=O)N2[C@H](c3ccc(Cl)cc3)c3[nH]c4ccccc4c3C[C@@H]2C1=O)NO | 60.2% | 84.1% | 64.1% | – | 54.2% | 44.4% | 32.8% | 90.1% | 92.9% | 57.3%
O=C(NNC(=O)c1nc2cc(F)ccc2n2cccc12)c1cnccn1 | 45.7% | 42.4% | 45.2% | – | 14.7% | 47.7% | 56.1% | 28.5% | 51.9% | 16.5%
COc1ccc2c(c1)c(-c1nc(-c3c[nH]c4ncccc34)cs1)cn2CCCN1CCOCC1 | 56.6% | 45.4% | 42.1% | – | 25.7% | 27.9% | 26.3% | 42% | -24.3% (active) | -38.5% (active)
CS(=O)(=O)c1ccc(NC(=O)c2ccccc2)nc1 | 108% | 103% | 111% | – | 105% | 106% | 68.9% | 96.3% | 99.1% | 128%
COc1cccc(Nc2ncnc3cc(NC(=O)CCl)ccc23)c1 | -50.9% (active) | -48.3% (active) | 37.5% | – | -72.7% (active) | -74.8% (active) | -77.4% (active) | -27.7% (active) | -89.7% (active) | -90% (active)
Cc1cccc(-c2nc(Nc3ccc4ncsc4c3)c3ccccc3n2)n1 | 57.8% | 84.9% | 93.5% | – | 36.1% | 110% | 56% | 34.5% | 87.7% | 12.8%
Nc1ccc(-c2csc(-n3[nH]c(=O)ccc3=O)n2)cc1 | 98% | 92.2% | 103% | – | 102% | 103% | 93.4% | 101% | 87.1% | 109%
Cc1ccc(Cl)cc1NC(=O)c1sc2nc3c(cc2c1N)C(=O)CCC3 | 63% | 88.3% | 95.7% | – | 28.1% | 56.9% | 22.9% | 53.9% | 89.3% | 39.7%
CC(C)N1C(=O)/C(=c2\sc3n(c2=O)C2C(NN=3)N(C)C(=O)N2C)c2ccccc21 (stereo not drawn) | 74.6% | 83% | 91.6% | – | 62.2% | 42.9% | 33.9% | 50.8% | 62.7% | 91.1%
Cn1c(=O)c2[nH]c(SCC(=O)Nc3ccc(C(=O)/C=C/c4ccccc4Cl)cc3)nc2n(C)c1=O | 98.1% | 93.1% | 97.6% | – | 102% | 65% | 94.3% | 86.7% | 88.3% | 117%
CCOc1c(OC)cc2c(c1O)C(=O)N[C@@H]1[C@@H](O)[C@@H](O)[C@H](O)C[C@@H]21 | 107% | 99.8% | 103% | – | 112% | 85.2% | 92.3% | 94.7% | 102% | 115%
CC1(C)CC2=C3C=C[C@@H]4[C@@]5(C)CCC(=O)C(C)(C)[C@@H]5CC[C@@]4(C)[C@]3(C)CC[C@@]2(C(=O)O)C[C@H]1O | 23.2% | 25.5% | 26.6% | – | 18% | -7.2% (active) | 26.4% | 26.3% | 17.2% | 29.2%
[2H]C([2H])([2H])Oc1ccc(F)cc1/C=C/C(=O)/C=C(/C=C/c1cc(F)ccc1OC([2H])([2H])[2H])OB(F)F | 76.6% | 109% | 108% | – | 95.5% | 99.7% | 18.9% | 90.8% | 86.3% | 57.6%
O=C1/C(=C/c2ccc(O)c(O)c2)COc2ccc(-c3ccccc3)cc21 | 35.8% | 36.2% | 54.8% | – | 13.7% | 1.73% (active) | -67.2% (active) | 31.8% | 24.8% | 5.4% (active)
CNC1=C([N+](=O)[O-])C(c2ccc(OC)cc2)C(C#N)=C(c2cccs2)O1 (stereo not drawn) | 103% | 99.8% | 103% | – | 109% | 125% | 102% | 102% | 110% | 111%
